# PubChem BioAssay (Tox21)
# Results filed as inconclusive are left out. Calls of active or inactive are those of the source. Calls come from the whole dose curve; as a rule, active = well fitted activation curve with a large enough effect in the signal ratio in the repeat runs (not every such curve was filed as active); inconclusive = weak or mixed curves; inactive = flat fitted curve, though single readings scatter; the % refers to the signal ratio.
# Assay: qHTS assay to identify small molecule agonists of the hypoxia (HIF-1) signaling pathway (AID 1224846)
# Details: HRE-bla ME-180 cells, beta-lactamase ratio, 17 h; series mostly up to 76.8 µM; activation: at the top concentration
# Description: U.S. Tox21 Program National Center for Advancing Translational Sciences [NCATS] NIH Chemical Genomics Center [NCGC] U.S. Environmental Protection Agency [EPA] National Institutes of Environmental Health Sciences [NIEHS] National Toxicology Program [NTP] U.S. Food and Drug Administration [FDA] Tox21 Assay Overview: Hypoxia-inducible factor-1 (HIF-1) is the major hypoxia-regulated transcription factor that controls cellular responses to low oxygen concentration. HIF-1 is composed of two subunits: hypoxia responsive HIF-1-alpha and constitutively expressed HIF-1-beta, which is also known as aryl hydrocarbon receptor nuclear translocator. During hypoxic conditions, HIF-1-alpha heterodimerizes with HIF-1-beta and translocates into the nucleus where the HIF-1 complex binds to the hypoxia-response element (HRE) and activates expression of target genes such as VEGF (vascular endothelial growth factor). The HIF-1 pathway is essential to normal growth and development, and is involved in the pathophysiology of cancer, inflammation, and ischemia. Using a beta-lactamase reporter-gene under control of the hypoxia response element, a cell-based assay [CellSensor(TM) HRE-bla ME-180 from Life Technologies, Carlsbad, CA] was used to measure hypoxia-induced signaling. Tox21 10K library compounds were measured for their ability to induce the reporter gene activity.
# Tox21 Assay Protocol Summary: HRE-bla ME-180 cells were dispensed at 2,000 cells per well in 6 uL of assay medium containing 0.5% dialyzed FBS into black wall/clear-bottom 1536-well plates using a Multidrop Combi (Thermo Scientific, Waltham, MA) dispenser. After the assay plates were incubated at 37C and 5% CO2 for 5 hrs, 23 nL of compounds dissolved in DMSO, positive controls or DMSO only was transferred to each well of the assay plate using a Pintool station (Kalypsys, San Diego, CA). The assay plates were incubated at 37C and 5% CO2 for 17 hrs. One uL of LiveBLAzerTM B/G FRET substrate (CCF4-AM) (Life Technologies) was added to each well using a Flying Reagent Dispenser (Aurora Discovery, San Diego, CA).
# % is set by controls: 0 for no effect and ±100 for the full control effect.
SMILES,outcome,activation
CCCC[P+](CCCC)(CCCC)CCCC,inactive,
O=C(O)CC(O)C(=O)O (stereo not given),inactive,
Cc1c(C(=O)O)c(O)cc2c1C(=O)c1c(O)c([C@@H]3O[C@H](CO)[C@@H](O)[C@H](O)[C@H]3O)c(O)c(O)c1C2=O,inactive,
CC(=O)CC(c1ccccc1)c1c(O)c2ccccc2oc1=O (stereo not given),inactive,
OC[C@H]1O[C@H](O[C@]2(CCl)O[C@H](CCl)[C@@H](O)[C@@H]2O)[C@H](O)[C@@H](O)[C@H]1Cl,inactive,
CC(=O)C(=O)O,inactive,
CCOC(N)=O,inactive,
CCN(Cc1c(F)cccc1Cl)c1c([N+](=O)[O-])cc(C(F)(F)F)cc1[N+](=O)[O-],,-0.121% (inactive)
COc1cccc(O)c1O,,-0.346% (inactive)
Cc1ncc([N+](=O)[O-])n1C,inactive,
CC(=O)CCC(=O)O,inactive,
CCCCCCc1ccc(O)cc1O,,1.89% [at 35.5 µM] (inactive)
COc1ccc(C(Cl)=C(c2ccc(OC)cc2)c2ccc(OC)cc2)cc1,,6.88% [at 35.5 µM] (inactive)
O=CC(=O)c1ccccc1,,-0.723% (inactive)
Cc1cc(C)nc(NS(=O)(=O)c2ccc(N)cc2)n1,inactive,
NC(=O)c1cccnc1,inactive,
CC12CCC(CC1)C(C)(C)O2,inactive,
C=C(C)C(=O)OCC(C)O (stereo not given),inactive,
C=CCc1ccc(O)c(OC)c1,inactive,
CCCCCCCC(=O)OCC(COC(=O)CCCCCCC)OC(=O)CCCCCCC,inactive,

SMILES,outcome,activation
CN(C)C(=O)Nc1ccc(Cl)c(Cl)c1,inactive,
NC(CO)(CO)CO,inactive,
Nc1ccc2c(c1)CN1C(=O)c3ccccc3C1=N2,,0.64% [at 15.8 µM] (inactive)
F[B-](F)(F)F,inactive,
Nc1ccc(O)c([N+](=O)[O-])c1,,1.65% (inactive)
O=C(O)c1ccccc1,inactive,
O=S1(=O)OC(c2ccc(O)cc2)(c2ccc(O)cc2)c2ccccc21,inactive,
CC(C)c1c(C(=O)Nc2ccccc2)c(-c2ccccc2)c(-c2ccc(F)cc2)n1CC[C@@H](O)C[C@@H](O)CC(=O)O,inactive,
CC1(C)O[C@@H]2C[C@H]3[C@@H]4CCC5=CC(=O)C=C[C@]5(C)[C@@]4(F)[C@@H](O)C[C@]3(C)[C@]2(C(=O)CO)O1,inactive,
Cn1c(=O)c2c(ncn2C)n(C)c1=O,inactive,
O=C1O[C@H]([C@@H](O)CO)C(O)=C1O,inactive,
O=C1NS(=O)(=O)c2ccccc21,inactive,
Oc1ccccc1,inactive,
O=c1[nH]cnc2c1ncn2[C@H]1CC[C@@H](CO)O1,inactive,
C/C=C/C=C/C(=O)O,inactive,
NS(=O)(=O)O,inactive,
COc1ccc(OC(F)(F)F)cc1CN[C@H]1CCCN[C@H]1c1ccccc1,,-0.0772% (inactive)
CCN(CC)C(=O)c1cccc(C)c1,inactive,
CN(N=O)C(=O)N[C@@H]1[C@@H](O)[C@H](O)[C@@H](CO)O[C@@H]1O,inactive,
Cc1cccc(C)c1,inactive,
